In PubChem BioAssay:
Active and inactive are the calls of the source.

Experiments:
[1] = compound effects on lung adenocarcinoma cell viability – A549, calcein-AM fluorescence, 48 h, basal, profiling panel (AID 1162); details: higher = more signal
[2] = compound effects on differentiated 3T3-L1 adipocyte viability – cell-based, 3T3-L1 adipocytes, calcein-AM fluorescence, 48 h, basal, profiling panel (AID 1163); details: 3T3-L1 adipocytes viability, higher = more signal
[3] = compound effects on hepatocellular carcinoma cell viability – HepG2, calcein-AM fluorescence, 48 h, basal, profiling panel (AID 1164); details: higher = more signal
[4] = compound effects on multiple myeloma cell viability – MM1S, calcein-AM fluorescence, 48 h, basal, profiling panel (AID 1165); details: higher = more signal;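 also: viability of MM1S multiple myeloma cells under basal unstimulated conditions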
[5] = calcein-AM signal in unstimulated myeloma cells – cell-based, calcein-AM fluorescence, 48 h, PK04 Diversity Set, profiling panel (AID 1166); details: RPMI8226 myeloma viability, higher = more signal;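 also: cells grown under basal conditions without added stimulus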
[6] = JC-1 mitochondrial signal, unstimulated HepG2 cells – cell-based, JC-1 fluorescence, 24 h, 100 nL compound, profiling panel (AID 1167); details: HepG2 mitochondrial potential, higher = more signal
[7] = JC-1 mitochondrial signal, unstimulated adipocytes – cell-based, JC-1 fluorescence, 3T3-L1 adipocytes, 24 h, 100 nL compound, profiling panel (AID 1168); details: JC-1 mitochondrial fluorescence, higher = more signal, called active from +8 up or from −8 down
[8] = JC-1 mitochondrial signal, unstimulated myeloma cells – cell-based, JC-1 fluorescence, RPMI8226, 24 h, 100 nL compound, profiling panel (AID 1169); details: JC-1 mitochondrial potential fluorescence, higher = more signal
[9] = JC-1 mitochondrial signal, unstimulated MM1S myeloma – cell-based, JC-1 fluorescence, 24 h, 100 nL compound, profiling panel (AID 1170); details: MM1S mitochondrial potential, higher = more signal
[10] = resazurin metabolic signal in A549 cells – cell-based, resazurin fluorescence, 24 h, PK04 Diversity Set, profiling panel (AID 1171); details: A549 viability, higher = more signal, called active from +8 up or from −8 down
Also: test concentration not given here.

Row | Compound | z-score [1] | z-score [2] | z-score [3] | z-score [4] | z-score [5] | z-score [6] | z-score [7] | z-score [8] | z-score [9] | z-score [10]
1 | C[C@@H]1NC(=O)[C@@H](Cc2ccccc2)NC(=O)[C@@]23C(=O)N[C@@H](Cc4ccccc4)C2[C@H](C)[C@@]2(C)O[C@H]2C3/C=C/C/C=C\CNC1=O (stereo not given in full) | -0.312 | 0.599 | -0.543 | 0.18 | -0.377 | -1.36 | -0.308 (inactive) | -0.0163 | 1.09 | -0.879 (inactive)
2 | [N-]=[N+]=NCc1ccccc1[C@@H]1OC(c2ccc(OCCCO)cc2)=N[C@]1(CCS(=O)(=O)c1ccccc1)C(=O)O | 0.338 | -0.801 | 1.05 | 0.078 | -0.206 | -1.69 | -1.02 (inactive) | -0.178 | -1.39 | -0.216 (inactive)
3 | COc1cc2c(cc1O)C=[N+](Cc1sc3ccccc3c1Cl)CC2 | -0.47 | 0.425 | -0.349 | -0.278 | -0.133 | -1.06 | -0.501 (inactive) | -0.143 | -0.598 | 0.33 (inactive)
4 | [N-]=[N+]=Nc1ccccc1C[C@]1(C(=O)NCCN2CCOCC2)COC(c2ccc(OCCCO)cc2)=N1 | 1.84 | 0.0471 | 1.31 | 0.534 | 0.586 | 0.157 | 0.959 (inactive) | -0.264 | -0.422 | 0.887 (inactive)
5 | CCOC(=O)C[C@H]1[C@H](OC(=O)c2cc3ccccc3oc2=O)[C@@H](NC(=O)c2ccccc2)c2cc(OCCCO)ccc2N1C(=O)c1ccccc1 | 0.102 | 1.36 | -0.521 | -0.836 | -2.3 | 1.23 | 0.434 (inactive) | -0.954 | 0.185 | -0.238 (inactive)
6 | CCCN1C(=O)[C@@]2(Cc3ccccc31)N=C(c1ccc(OCCCO)cc1)O[C@H]2c1ccccc1 | -1.06 | 0.526 | -1.1 | -3.51 | -4.16 | -0.895 | 0.201 (inactive) | -1.16 | -0.502 | -1.11 (inactive)
7 | COc1ccc(C#Cc2ccc3c(c2)[C@]2(C(=O)N3)[C@H](C(=O)O)[C@H]3C(=O)O[C@H](c4ccccc4)[C@H](c4ccccc4)N3[C@@H]2c2ccc(O)cc2)cc1 | -0.483 | 1.65 | -0.176 | -2.61 | -3.91 | -3.99 | -1.15 (inactive) | -0.85 | -0.623 | 0.199 (inactive)
8 | COc1ccc([Si](C)(C)[C@@H]2[C@@H](CC(=O)N3Cc4ccccc4C[C@H]3CO)O[C@]3(C(=O)N(Cc4ccc(N5C(=O)c6cccc7cccc5c67)cc4)c4ccccc43)[C@H]2C)cc1 | 0.396 | 0.885 | 0.355 | -2.78 | -0.705 | 1.15 | -0.0452 (inactive) | -0.0572 | 0.893 | -0.787 (inactive)
9 | COCCOC(=O)N1C(=O)[C@@]2(c3cc(C#CCCO)ccc31)[C@H](c1ccc(OCCO)cc1)N1[C@H](c3ccccc3)[C@H](c3ccccc3)OC(=O)[C@H]1[C@@H]2C(=O)Nc1nc2ccccc2s1 | -0.255 | 0.561 | 0.779 | -0.981 | -0.0413 | -3.68 | -1.38 (inactive) | -0.78 | -1.81 | -0.5 (inactive)
10 | COCCOC(=O)N1C(=O)[C@@]2(c3cc(C#CC4=CCCCC4)ccc31)[C@H](C(=O)Nc1nc3ccccc3s1)[C@H]1C(=O)O[C@H](c3ccccc3)[C@H](c3ccccc3)N1[C@@H]2c1ccc(O)cc1 | 0.427 | 0.217 | 0.0981 | -1.79 | -1.62 | -3.16 | -0.762 (inactive) | -0.404 | -0.54 | -0.353 (inactive)
11 | [N-]=[N+]=Nc1ccccc1C[C@]1(C(=O)O)COC(c2ccc(OCCCO)cc2)=N1 | -0.118 | 0.909 | 0.215 | -0.0932 | -0.747 | -0.253 | -1.19 (inactive) | -0.329 | 0.529 | -0.98 (inactive)
12 | COC(=O)[C@@H]1N=C(c2ccc(OCCCO)cc2)O[C@@H]1c1ccccc1 | 0.623 | 0.469 | -0.677 | 0.565 | 0.474 | -0.659 | -0.652 (inactive) | 0.278 | -0.241 | 0.331 (inactive)
13 | [N-]=[N+]=Nc1ccccc1C[C@@]1(C(N)=O)N=C(c2ccc(OCCCO)cc2)O[C@@H]1c1ccccc1N=[N+]=[N-] | -1.53 | 1.08 | -0.727 | -1.68 | -4.08 | -1.11 | -1.35 (inactive) | -1.23 | -0.169 | -0.385 (inactive)
14 | CO[C@H]1O[C@H](CO)[C@@H](OC(=O)Nc2ccc(Br)cc2)[C@@H]2OC(=O)[C@@H](Cc3ccccc3)C/C=C/C[C@H](Cc3ccccc3)C(=O)O[C@@H]12 | 0.468 | 0.424 | -1.35 | -1.41 | -3.32 | 0.125 | 2.12 (inactive) | -1.19 | -0.241 | -3.17 (inactive)
15 | COC(=O)[C@@]1(Cc2ccc(OC)cc2)[C@H]2c3cc(C(=O)N(C)C)n(Cc4ccc(OC(F)(F)F)cc4)c3C[C@H]2CN1C(=O)c1ccccc1 | -1.34 | -0.306 | -0.77 | -3.39 | -4.11 | -2.18 | -0.922 (inactive) | -0.791 | -2.79 | -1.36 (inactive)
16 | O=C1OCCC=C[C@H]2OC34C=CCN(Cn5nnc6ccccc65)C(=O)[C@H]3N(CCCO)C(=O)[C@@H]4C12 (stereo not given in full) | 0.213 | 1.03 | -1.1 | 0.114 | -1.04 | -0.746 | 0.147 (inactive) | 0.057 | 0.251 | -0.618 (inactive)

Row | Compound | z-score [1] | z-score [2] | z-score [3] | z-score [4] | z-score [5] | z-score [6] | z-score [7] | z-score [8] | z-score [9] | z-score [10]
17 | O=C1OCCC=C[C@H]2OC34C=CCN(c5ccc6ccccc6c5)C(=O)[C@H]3N(CCCO)C(=O)[C@@H]4C12 (stereo not given in full) | 0.167 | 1.41 | -0.16 | 0.441 | -0.556 | -0.458 | 0.241 (inactive) | -0.0315 | -0.89 | -0.391 (inactive)
18 | COCC(=C=CC[C@H](O)c1ccccc1OCCO)C[C@H](O)c1ccccn1 | 1.12 | 0.381 | 0.781 | 0.943 | 0.139 | 1.01 | -0.443 (inactive) | -0.471 | -1.09 | -0.0836 (inactive)
19 | CN(C)C(=O)[C@@]1(Cc2ccccc2CN=[N+]=[N-])N=C(c2ccc(OCCCO)cc2)O[C@H]1c1ccccc1N=[N+]=[N-] | -1.63 | 2 | -2.15 | -3.03 | -3.98 | 0.129 | -0.052 (inactive) | -1.08 | -0.796 | -2.09 (inactive)
20 | COC(=O)[C@@]1(Cc2ccc(F)cc2)[C@H]2c3cc(C(=O)N(C)C)n(Cc4ccc(OC(F)(F)F)cc4)c3C[C@H]2CN1C(=O)c1ccccc1 | -0.524 | -0.859 | -0.51 | -0.225 | 0.218 | -0.0759 | -0.392 (inactive) | -0.0137 | -0.276 | -0.914 (inactive)
21 | [N-]=[N+]=Nc1ccccc1[C@@H]1OC(c2ccc(OCCCO)cc2)=N[C@]1(Cc1ccccc1)C(=O)N1CCCCC1 | -0.523 | -0.0528 | -0.822 | -2.91 | -4.32 | 0.408 | 1.87 (inactive) | -1.17 | -2.19 | -1.61 (inactive)
22 | CN(C)C(=O)[C@]1(Cc2ccccc2CN=[N+]=[N-])N=C(c2ccc(OCCCO)cc2)O[C@@H]1c1ccccc1 | -2.01 | 0.894 | -1.65 | -3.16 | -4.37 | -0.117 | -0.58 (inactive) | -1.33 | -1.37 | 0.721 (inactive)
23 | NC(=O)NCC#Cc1ccc2c(c1)[C@]1(C(=O)N2)[C@H](C(=O)N2CCN(c3ncccn3)CC2)[C@H]2C(=O)O[C@H](c3ccccc3)[C@H](c3ccccc3)N2[C@@H]1c1ccc(O)cc1 | 0.348 | -0.173 | -0.388 | -0.977 | 0.18 | -1.99 | -1.02 (inactive) | -0.315 | 0.247 | -0.292 (inactive)
24 | Cc1ccccc1C(O)C1C=CC2C(=O)NC(=O)C2N1Nc1ccccn1 (stereo not given) | -0.251 | -1.09 | -0.823 | -0.0706 | -0.729 | -0.831 | -0.654 (inactive) | 0.551 | 0.365 | -1.02 (inactive)
25 | CC(C)N1C(=O)C[C@@](C(=O)NC2CC2)(c2ccc([N+](=O)[O-])cc2)[C@H]1c1ccc(CO)cc1 | 0.219 | 1.98 | 1.03 | 0.941 | -1.73 | 0.347 | -0.0995 (inactive) | -0.416 | 0.059 | -0.0786 (inactive)
26 | COc1ccc(C#Cc2ccc3c(c2)[C@]2(C(=O)N3)[C@H](c3ccc(OCCO)cc3)N3[C@H](c4ccccc4)[C@H](c4ccccc4)OC(=O)[C@H]3[C@@H]2C(=O)NC[C@H](O)c2ccccc2)cc1 | 0.357 | -0.177 | 1.08 | 0.373 | -1.46 | -1.04 | 4.7 (inactive) | -0.808 | -1.4 | 0.0652 (inactive)
27 | C=CCNC(=O)[C@@H]1[C@H]2C(=O)O[C@H](c3ccccc3)[C@H](c3ccccc3)N2[C@H](c2ccccc2OCCO)[C@@]12C(=O)Nc1ccc(C#CCCO)cc12 | -0.368 | 0.953 | 0.151 | -0.66 | -0.485 | -0.699 | 0.959 (inactive) | -0.435 | -0.608 | 0.322 (inactive)
28 | COc1ccc([Si](C)(C)[C@@H]2[C@@H](CCO)O[C@]3(C(=O)N(Cc4ccccc4)c4ccc(N5CCOC5=O)cc43)[C@H]2C)cc1 | -1.39 | 1.67 | -1.26 | -2.34 | -3.44 | -0.309 | 0.168 (inactive) | -0.947 | -0.756 | -1.94 (inactive)
29 | O=C1C2C=CC(C(O)c3cccc(O)c3)N(Nc3ccc([N+](=O)[O-])cc3)C2C(=O)N1c1ccccc1 (stereo not given) | -0.505 | -0.55 | -0.0586 | -0.0899 | 0.45 | -2.01 | -1.78 (inactive) | -0.217 | -1.25 | 0.014 (inactive)
30 | O=C1O[C@@H](c2ccccc2)[C@@H](c2ccccc2)N2[C@@H](c3ccc(OCCO)cc3)[C@]3(C(=O)Nc4ccc(C#CC5=CCCCC5)cc43)[C@@H](C(=O)NC[C@H](O)c3ccccc3)[C@H]12 | 0.152 | 1.49 | 0.348 | 0.0056 | -2.81 | -1.93 | -0.106 (inactive) | -0.875 | -1.24 | -0.956 (inactive)
31 | COc1ccc([Si](C)(C)[C@@H]2[C@@H](CCO)O[C@]3(C(=O)N(Cc4ccccc4)c4ccc(N5C(=O)c6cccc7cccc5c67)cc43)[C@H]2C)cc1 | -0.768 | -0.384 | -0.916 | -0.61 | -2.73 | -0.555 | 0.943 (inactive) | -0.751 | -1.3 | -0.149 (inactive)
